Bioassay records as filed in PubChem BioAssay.
In the library only some 3.2% were active in any assay of this set; here they are far more common.
Vaccinia Venus: inhibitors of vaccinia virus (Venus reporter); 0.46% of 330,000 active; Potency, µM (titrated, usually from 36.5 µM), inactives show top-dose activity change, negative = inhibition, hits mostly inhibitors; Vaccinia virus Venus reporter expression, fluorescence; calls by dose curve; tested in A549 cells; note: nearly all actives have a fitted effect of over 30% in size
LASV entry inh: blocks Lassa virus binding to or entry into cells. Lassa virus pseudotype entry inhibition, cell reporter. Potency, µM (titrated, usually from 37.9 µM), for inactives: top-dose activity change, negative = inhibition, most hits filed as inhibitors. 1.2% of 300,000 active. AID 540256; calls by dose curve; tested in HEK293 cells; note: nearly all actives have a fitted effect of over 50% in size
FMDV antiviral: antivirals against foot and mouth disease virus; Potency, µM (titrated, usually from 57.9 µM), for inactives: at the top dose activity change, negative = inhibition, hits mostly inhibitors; FMDV antiviral cell-based qHTS; 1.2% of 410,000 active; calls by dose curve; tested in HEK293T cells; note: read-out not given here; nearly all actives have a fitted effect of over 45% in size
Vaccinia mCherry: inhibitors of vaccinia virus infection (mCherry reporter signal) | Vaccinia virus mCherry reporter infection, fluorescence | Potency, µM (top dose mostly 36.5 µM), for the others: at the top dose activity change, negative = inhibition, most hits filed as inhibitors | 0.63% of 310,000 active; calls by dose curve; tested in A549 cells; note: nearly all actives have a fitted effect of over 35% in size
Marburg entry inh: inhibitors of Marburg virus binding or cell entry | Marburg virus pseudotyped entry inhibition, cell reporter | 1.8% of 300,000 active | Potency, µM (series often up to 37.8 µM), for inactives: at the top dose activity change, negative = inhibition, usual class: inhibitors; calls by dose curve; tested in HEK293 cells
* marks the source's active call; other numbers are inactive results; i = inactive; ? = inconclusive; . = not tested or not shown; ! = a repeat was not active; [ ] = another dose, or the depositor's remark. % is set by controls: 0 for no effect and ±100 for the full control effect; potency is the fitted concentration of half-maximal effect.

SMILES	Vaccinia Venus	LASV entry inh	FMDV antiviral	Vaccinia mCherry	Marburg entry inh
C=C1C2c3ccccc3C(CC2(C)O[Si](C)(C)C)N1C(=O)OC (configuration not stated)	.	.	.	.	22%[14.2 µM]
Cc1ccc(/C=N/NC(=O)CSc2nc3ccccc3c(=O)n2-c2ccccc2)s1	-3%	2%	-2%	-10%	5%
CCn1c(SCc2nc(-c3cccs3)no2)nnc1-c1c[nH]c2ccccc12	-9%	20µM*	22µM*	i	?
C/C(CC(=O)NCc1ccco1)=N\NC(=O)c1ccc([N+](=O)[O-])cc1Cl	11%	9%[46.1 µM]	10%	-14%	-4%[46.1 µM]
O=C(CSc1nc2ccccc2s1)CSc1nc2ccccc2s1	-3%	6%	.	-1%	-25%
C#CCOCCOCCOCCNc1nc(N2CCN(C(=O)CCCCCCCCCCNC(=O)Cn3cc(C[C@@H](C)O)nn3)CC2)nc(N2CCN(C(=O)CCCCCCCCCCNC(=O)[C@H](CCCCN)n3cc(C[C@@H](C)CC)nn3)CC2)n1	10µM*	.	?	?	.
Cn1c(N)c(C(=O)CSc2nc(N)cc(N)n2)c(=O)n(C)c1=O	-9%	.	-8%	i	.
O=C(CS(=O)(=O)c1cccc2nsnc12)Nc1ccccc1Cl	8%	-8%[46.1 µM]	19%	3%	.
CS(=O)(=O)c1ccc(NC(=O)COc2ccccc2C(=O)Nc2ccccc2)cc1	-17%	.	.	-15%	.
CCCCNC(=NCc1cccc(C(F)(F)F)c1)Nc1ccccc1	?	?	-14%	-3%	?
CCSc1nnc(-c2cccc(S(=O)(=O)N(CC)CC)c2)n1Cc1ccccc1	.	23µM*	?	.	15µM*
O=C(CNC(=O)C(c1ccccc1)c1ccccc1)OCC(=O)c1ccc2ccccc2c1	-9%	.	.	5%	.
COc1ccc(Nc2c3c(nc4ccccc24)CCC3)cc1	?	?	?	?	8.9µM*
CNC(=O)N1c2ccccc2CCc2ccccc21	.	.	-15%	.	.
CCOc1ccc(NC(=O)C(=O)NCC(c2cccnc2)N2CCc3ccccc32)cc1 (configuration not stated)	-30%	-3%[46.1 µM]	11µM*	-28%	.
CC(C)(C)NC(=O)NC(=O)COC(=O)c1cccc(S(=O)(=O)N2CCCCC2)c1	-7%	8%	-21%	-7%	-2%
CN(c1cccc(NC(=O)CN(c2ccc(C34CC5CC(CC(C5)C3)C4)cc2)S(C)(=O)=O)c1)S(C)(=O)=O	?	7.3µM*	.	?	18µM*
COc1cc(OC)c(-c2c3cc(O)c(=O)cc-3oc3cc(O)c(O)cc23)cc1OC	i	-27%	?	i	4.6µM*!
Cc1ccccc1NC(=O)c1ccc2c(c1)OCCO2	-16%	29%	0%	.	28%
O=C1NCN(c2ccccc2)C12CCN(CCCC(c1ccc(F)cc1)c1ccc(F)cc1)CC2	-12%	10µM*	?	-26%	2.1µM*
COc1ccc(OC)c(N/C(C)=C/C(=O)c2ccccc2)c1	-11%	26%	10%	-14%	?
COc1ccccc1N1CCN(C2=Nc3cccc4cccc2c34)CC1	-7%	?	-32%	-9%	6.3µM*
COc1ccc(NC(=S)N(CCc2c(C)[nH]c3ccc(C)cc23)Cc2cccnc2)cc1	?	-20%	6%	?	-37%
Cc1ccc(S(=O)(=O)CCC(=O)Nc2nc(C(C)(C)C)cs2)cc1	.	.	-26%	.	.
Cc1[nH]c2ccc(C(=O)OC(C)C(=O)N(C)C3CCCCC3)cc2c1C (configuration not stated)	-28%	?	0%	-27%	-28%
SMILES	Vaccinia Venus	LASV entry inh	FMDV antiviral	Vaccinia mCherry	Marburg entry inh
COc1ccc(C(=O)/C=C/c2ccc(N3CCCCC3)c([N+](=O)[O-])c2)c(OC)c1	?	?	?	11µM*	4%
OC1(CNCc2cn[nH]c2-c2cc3ccccc3o2)CCCCC1	-7%	-30%	-25%	-5%	7.9µM*
O=C(/C=C/c1ccccc1)N1CCOCC1	.	.	15%	.	.
CCOC(=O)c1c(C)oc(=O)c(CC)c1O	-3%	.	-4%	i	.
Cc1ccc(S(=O)(=O)CC(=O)Nc2cccc(C)n2)cc1	4%	12%[46.1 µM]	14%	-12%	?
COc1ccc(Nc2cc(C)c3cc(NC(=O)COc4cccc(C)c4)ccc3n2)cc1	?	?	35µM*	?	.
O=C(NCCC(F)(F)F)c1cccc2c(-c3ccc(F)c(F)c3)coc12	-4%	.	-10%	4%	.
Cc1ccc(C(C)(C)C)c(SCC(=O)Nc2nnc(C)s2)c1	-10%	7.1µM*	-12%	-11%	7.1µM*
CN(C)S(=O)(=O)c1ccc(C(=O)Nc2ccc(F)cc2F)cc1	-18%	.	3%	i	.
CC(C)OC(=O)[C@H](C)NC(=O)N1CCc2nc(-c3ccccc3)c3c(c2C1)CO[C@@H](C)C3	.	.	.	.	-2%[14.2 µM]
Cc1cc(N/N=C/c2ccccc2)nc(NCc2ccccc2)n1	?	?	-7%	10µM*	?
Cc1[nH]c2ccccc2c1C(=O)CSc1nc2ccccc2c(=O)n1CCCN1CCOCC1	-14%	-23%	?	.	11µM*
CC(=O)N1CCC[C@H]1C(=O)NCC1Cc2cc(-c3cnccn3)cc(Cl)c2O1 (some centres not stated)	2%	.	2%	-10%	.
CC1(C(=O)O)C2CCC(O2)C1(C)C(=O)O (configuration not stated)	.	3.3µM*	.	.	4.1µM*
Cc1ccsc1/C=N/NC(=O)CNC(=O)c1ccccc1	.	.	-5%	.	.
COc1ccccc1CNC(=O)C(Cc1c[nH]c2ccccc12)NC(=O)OCc1ccccc1 (configuration not stated)	-26%	4.5µM*	-25%	-28%	?
O=C1NC(=O)N(Cc2ccc(F)cc2)C(=O)/C1=C\c1ccoc1	9%[7.34 µM]	-14%	-28%	i[7.34 µM]	10%[46.1 µM]
C[C@]12CC[C@H]3C(CCC4(O)CC(O)CC[C@]34C=O)C1=CC[C@H]2c1ccc(=O)oc1 (some centres not stated)	.	.	-6%	.	.
CCN(CC)S(=O)(=O)c1ccc2c(c1)C(=NO)c1cc(S(=O)(=O)N(CC)CC)ccc1-2	13µM*	?	20µM*	11µM*	?
COC[C@@H](OC(C)=O)[C@H]1OCc2ccccc2[C@@H]1C=Cc1ccccc1	.	.	.	.	14%[14.2 µM]
CCc1ccccc1N(C)C(=O)c1nn(C)c2c1CSc1ccccc1-2	-9%	17%[46.1 µM]	26%	-9%	-26%[46.1 µM]
CC(=O)Nc1ccc(Nc2nc(-c3sc(NC(C)=O)nc3C)cs2)cc1	-20%	?	-19%	-24%	3.2µM*
COc1ccc2cc(C(=O)/C=C/c3cc(OC)c(O)c(OC)c3)ccc2c1	321%	?	21%	?	?
Fc1cccc(Cc2c(-c3ccco3)nc3ccc(Br)cn23)c1	2%	.	35µM*	5%	.
COc1cc(/C=C/C(=O)c2ccc3c(c2)OCCO3)cc(Br)c1OCC(=O)N(C)C	?	-23%	7.9µM*	2.8µM*	?
COc1cccc(/C=N/Nc2cc(-n3nc(C)cc3-c3ccccc3)ncn2)c1O	?	?	?	13µM*	?
OCC1(Cc2ccccc2F)CCCN(Cc2c(F)ccc(F)c2F)C1 (configuration not stated)	-9%	0%	?	-11%	?
CCn1c(CCNC(=O)c2cccs2)nnc1SCC(=O)Nc1nc(-c2ccccc2)cs1	.	-11%	20µM*	.	?
